Compound activity (PubChem BioAssay)
Rows were chosen to be rich in hits. Some 4.2% of all compounds tested hit in one or more screens of this group.
Wnt act = activators of Wnt/beta-catenin signaling. Wnt/beta-catenin reporter cell assay, activator, plate reader. activation, % at 9.35 µM. actives 1.2% (n = 300,000); in the data active means activation above about 30%, passing the limit was not always enough; inconclusive means no clear call, values can overlap the other calls
MITF TRPM1 HTS = MITF TRPM1 promoter activation in melanoma cells. SK-MEL-5 TRPM1-promoter luciferase, 24 h; % of positive control, neutral wells = 0. activation, % at 12.5 µM. actives 0.75% (n = 300,000);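 active means mean activation of at least 80% with every replicate also reaching 80%; inconclusive means mean reaches 80% but some replicate falls short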
esBAF inh = SWI/SNF esBAF complex inhibition; actives 2% (n = 350,000); mouse ES cells, Bmi1-luciferase knock-in reporter, 24 h; 100% = twice the neutral-well signal; reporter increase, % at 12.5 µM; in the data active means activation above about 40%; inconclusive means no clear call, values can overlap the other calls;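 further: a rise in the Bmi1 reporter signal indicates esBAF inhibition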
AHR act = human AHR activation; P35869; AHR-responsive luciferase reporter cells, luminescence; activation, % at 5 µM; actives 2.5% (n = 320,000); AID 2796; in the data active means activation above about 47%
Target sequence (P35869 whole entry, looked up): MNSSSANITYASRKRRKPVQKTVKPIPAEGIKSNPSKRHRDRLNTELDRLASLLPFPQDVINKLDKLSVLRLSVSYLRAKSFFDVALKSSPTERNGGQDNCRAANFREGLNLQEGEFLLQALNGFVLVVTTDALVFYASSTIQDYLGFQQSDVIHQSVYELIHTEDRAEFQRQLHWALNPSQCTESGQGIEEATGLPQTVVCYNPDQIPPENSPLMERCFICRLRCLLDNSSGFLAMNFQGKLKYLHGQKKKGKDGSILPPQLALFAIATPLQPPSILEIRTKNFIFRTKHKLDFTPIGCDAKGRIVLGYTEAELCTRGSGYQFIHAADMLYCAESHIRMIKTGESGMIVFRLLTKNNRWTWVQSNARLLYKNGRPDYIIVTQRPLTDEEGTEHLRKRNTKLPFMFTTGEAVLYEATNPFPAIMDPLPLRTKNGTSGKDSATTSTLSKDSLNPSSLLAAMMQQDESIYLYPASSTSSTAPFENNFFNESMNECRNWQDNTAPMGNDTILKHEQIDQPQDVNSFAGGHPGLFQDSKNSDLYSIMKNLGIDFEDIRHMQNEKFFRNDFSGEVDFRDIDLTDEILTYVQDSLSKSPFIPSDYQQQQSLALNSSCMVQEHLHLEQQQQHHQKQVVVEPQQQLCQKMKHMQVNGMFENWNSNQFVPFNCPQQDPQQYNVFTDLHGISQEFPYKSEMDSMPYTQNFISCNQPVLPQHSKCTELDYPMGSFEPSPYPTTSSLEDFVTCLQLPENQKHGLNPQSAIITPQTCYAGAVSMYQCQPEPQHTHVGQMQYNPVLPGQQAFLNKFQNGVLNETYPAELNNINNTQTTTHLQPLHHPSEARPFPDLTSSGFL
GAA850 FXN act = frataxin GAA850 promoter activation; HEK293 lucGAA850 FXN promoter luciferase reporter, 24 h; percent of 10 µM SAHA response; activation, % at 6 µM; actives 0.56% (n = 360,000); AID 540364;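 active means activation above the average of all compounds screened plus 3 SD, cutoff fixed separately per campaign, cut at about 7.5% in these data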
Numbers stand for hits; n = inactive; u = inconclusive; x = no result shown.

SMILES	Wnt act	MITF TRPM1 HTS	esBAF inh	AHR act	GAA850 FXN act
Cn1nc(-c2ccc(C(=O)NCCO)cc2)c2ccccc2c1=O	n	n	x	n	n
COCC(=O)Nc1sc2c(c1C(=O)OC)CCC(C)C2 (configuration not stated)	x	x	n	n	n
Nc1c(C(=O)Nc2ccc(Br)cc2)sc2nc(-c3ccco3)ccc12	x	n	n	60.4	n
COc1ccc(S(=O)(=O)Nc2cccc3c2O[C@H](CN(C)C(=O)Nc2ccc(F)cc2)[C@@H](C)CN([C@@H](C)CO)C3=O)cc1	x	x	n	x	x
Cn1ccsc1=NC(=O)c1ccccc1F	x	n	n	n	n
C[C@H]1CN([C@@H](C)CO)S(=O)(=O)c2ccc(-c3cccc(C#N)c3)cc2O[C@H]1CN(C)C	x	x	n	x	x
COC(=O)CNc1c(-c2ccccn2)nc2ccc(Br)cn12	40	x	n	62	n
CCOC(=O)N1CCC(N2CCCC(C(=O)c3cc(F)ccc3OC)C2)CC1 (configuration not stated)	50.1	n	x	n	n
Clc1ccc(-c2n[nH]c3c2Cc2ccccc2-3)cc1Cl	x	x	x	59.7	x
COc1ccccc1-c1cnc2c(c1)C(=O)N([C@H](C)CO)C[C@@H](C)[C@H](CN(C)C)O2	x	x	n	x	x
O=C(C1COc2ccccc2O1)N1CCCC1 (configuration not stated)	n	n	n	n	n
COc1ccc(C)cc1NC(=O)COC(=O)c1ccc2c(c1)OCO2	n	n	n	n	n
Cc1nc(S/C(=C/c2ccc(-c3ccc(Cl)cc3)o2)C(=O)O)n[nH]1	x	n	n	57	n
C/C(=N\Nc1ncc(Cl)cc1Cl)c1ccc(OC(F)F)cc1	n	n	x	63	n
Cc1ccccc1NC(=O)c1ccc2ccccc2c1	n	n	45	n	n
O=C(N[C@@H]1CC[C@@H](CC(=O)N2CCCCC2)O[C@H]1CO)c1ccc2c(c1)OCO2	x	x	n	x	x
Nc1c(C(=O)O)ccc2c1C(=O)c1ccccc1C2=O	n	n	x	n	n
O=C(N/N=C/c1ccccn1)c1cc(-c2cccc3ccccc23)n[nH]1	n	n	x	69.7	n
CC1CCC(NC(=O)c2ccc(NC(=O)CC3SC(N4CCCC4)=NC3=O)cc2)CC1 (configuration not stated)	n	n	66	n	n
Cn1nccc1C(=O)Oc1cccc(/C=N/NC(=O)c2ccccc2O)c1	n	n	x	69.5	n
C=CCNc1nc(C(=O)OCC(=O)c2ccccc2)cs1	n	n	54.9	n	n
O=C(CC1CC1)N1CC[C@@H]2[C@H]1c1cc(-c3ccccc3)ccc1N[C@@H]2CO	x	x	n	x	x
O=C(Nc1cc(C(F)(F)F)ccc1Cl)c1ccncc1	n	n	x	n	n
CN=C(c1ccc(C)cc1)n1c(=S)nc(-c2ccc(C)cc2)n(C)c1=S	55.4	n	82.9	n	n
COc1cccc(OCc2cc(C(=O)N(C)CCC3CCCCO3)no2)c1 (configuration not stated)	n	n	n	n	n
SMILES	Wnt act	MITF TRPM1 HTS	esBAF inh	AHR act	GAA850 FXN act
CO[C@@H]1CN(C)C(=O)c2cc(NS(=O)(=O)c3ccccc3C)ccc2OC[C@H](C)N(C)C[C@@H]1C	x	x	n	x	x
Cc1cc(/C=C(\C#N)C(=O)NCc2ccco2)c(C)[nH]1	x	n	n	n	n
O=[N+]([O-])c1ccc(-c2nc(C(Cl)Cl)c3ccccc3n2)cc1	n	x	x	75	n
CN(c1ccccc1)S(=O)(=O)c1cccc(NC(=O)c2cc3ccccc3oc2=O)c1	n	n	54	n	n
COc1ccc(CNC(=O)COC(=O)c2c(NC(C)=O)sc(C)c2C)cc1	n	n	n	n	n
Cc1nc(Cl)sc1C(=O)Nc1ccc(Cl)cc1	n	n	n	93	n
O=C(COc1ccccc1Cl)N1CCc2ccccc2C1	n	x	n	n	n
CCc1ccc(NC(=O)Cc2cn(C)c3ccccc23)cc1	n	x	n	n	n
